From PubChem BioAssay (Tox21)
Results filed as inconclusive are left out. The source made the active and inactive calls. Unless noted, the call rests on the fitted dose curve; in most records, active means well fitted curve in the direction sought with a large enough effect in the repeat runs; inconclusive means weak or mixed curves; inactive means no such curve, though single readings can be large; an effect the other way counts as inactive or inconclusive.

What was measured:
[1] = qHTS assay to identify small molecule agonists of the hypoxia (HIF-1) signaling pathway - cell viability counter screen (AID 1224844; calls by dose curve; further: nearly all actives have a fitted effect of over 50% in size)
Summary of the method: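 Same wells as the HIF-1 reporter screen; ME-180 cells carrying HRE-bla, 17 hr treatment at 37C; CellTiter-Glo luminescence read after 30 min at room temperature.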

[2] = qHTS assay to identify small molecule agonists of H2AX (AID 1224845; active means well fitted activation curve with a large enough effect in the signal ratio in the repeat runs, not every such curve was filed as active; the % refers to the signal ratio)
Summary of the method: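 Wild-type CHO-K1 cells plated overnight, then exposed 3 hr at 37C to compounds at 15 concentrations (0.76% DMSO). Lysed, then HTRF anti-pH2AX(S139)-cryptate/anti-H2AX-d2 detection after 24 hr at room temperature; emissions 665 and 620 nm.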

[3] = qHTS assay to identify small molecule agonists of the hypoxia (HIF-1) signaling pathway (AID 1224846; active means well fitted activation curve with a large enough effect in the signal ratio in the repeat runs, not every such curve was filed as active; the % refers to the signal ratio)
Summary of the method: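 In ME-180 cells bearing an HRE-bla construct, 17 h treatment with DMSO-dissolved compounds at 37C was followed by CCF4-AM loading to quantify reporter induction.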

[4] = qHTS assay to identify small molecule agonists of H2AX - cell viability counter screen (AID 1224847; calls by dose curve; further: top concentration of the series differs between compounds; nearly all actives have a fitted effect of over 30% in size)
Summary of the method: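 Read-out: CellTiter-Glo luminescence, 30 min RT. Cells: wild-type CHO-K1, 1000/well, 10% FBS, plated overnight at 37C. Treatment: 15 concentrations, 3 hr, 37C, 0.76% DMSO.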

[5] = qHTS RealTime-Glo MT Cell Viability Assay in HepG2 cells - 24 hour (AID 1224867); further: nearly all actives have a fitted effect of over 50% in size
Summary of the method: (§1)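 Luminescence read-out: viable HepG2 cells reduce a prosubstrate to a NanoLuc substrate, giving a signal proportional to live cell number. Reads taken at 0, 8, 16, 24, 32 and 40 h of compound exposure at 37 C.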

[6] = qHTS RealTime-Glo MT Cell Viability Assay in HEK293 cells - 32 hour (AID 1224868); further: top concentration of the series differs between compounds; nearly all actives have a fitted effect of over 50% in size
Summary of the method: (§2)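 Nonlytic real-time viability readout: viable cells convert prosubstrate to NanoLuc substrate, giving luminescence proportional to live cell number. HEK293, 600 cells/well, compound added after 5 h, continuous culture at 37 C.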

[7] = A CellTox Green Cytotoxicity Assay to monitor cytotoxicity in HEK293 cells - 0 hour (AID 1224869); further: nearly all actives have a fitted effect of over 50% in size
Summary of the method: (§3)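 Homogeneous no-lysis format: HEK293 cell suspension mixed with CellTox Green reagent, seeded, incubated 5 h at 37 C/5% CO2, then dosed by pintool with compound in DMSO.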

[8] = qHTS RealTime-Glo MT Cell Viability Assay in HepG2 cells - 40 hour (AID 1224870); further: nearly all actives have a fitted effect of over 50% in size
Summary of the method: (§4)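 HepG2 cells mixed with RealTime-Glo MT reagents (NanoLuc plus cell-permeant prosubstrate) were seeded at 600 cells/well, incubated 5 h at 37 C/5% CO2, then pinned with compounds in DMSO; nonlytic luminescence tracked viability during 40 h treatment.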

[9] = A CellTox Green Cytotoxicity Assay to monitor cytotoxicity in HEK293 cells - 40 hour (AID 1224871); further: nearly all actives have a fitted effect of over 45% in size
Summary of the method: as §3

[10] = qHTS RealTime-Glo MT Cell Viability Assay in HEK293 cells - 16 hour (AID 1224872)
Summary of the method: as §2

[11] = qHTS RealTime-Glo MT Cell Viability Assay in HepG2 cells - 8 hour (AID 1224873); further: nearly all actives have a fitted effect of over 55% in size
Summary of the method: as §4

[12] = qHTS RealTime-Glo MT Cell Viability Assay in HEK293 cells - 40 hour (AID 1224874); conditions: RealTime-Glo luminescence; max response: active compounds read low; further: nearly all actives have a fitted effect of over 50% in size
Summary of the method: (§5)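 Measured as luminescence from the same continuously cultured HEK293 wells at successive time points (0, 8, 16, 24, 32, 40 h) after compound addition. Reagent present from seeding; dosing at 5 h; incubation 37 C.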

[13] = A CellTox Green Cytotoxicity Assay to monitor cytotoxicity in HEK293 cells - 24 hour (AID 1224875); further: series mostly up to about 77 µM; nearly all actives have a fitted effect of over 45% in size
Summary of the method: as §3

[14] = A CellTox Green Cytotoxicity Assay to monitor cytotoxicity in HepG2 cells - 16 hour (AID 1224876); further: nearly all actives have a fitted effect of over 45% in size
Summary of the method: (§6)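 Fluorescent DNA-binding dye, 600 HepG2 cells/well, 5 h preincubation then compound in DMSO; same plates read at 0–40 h, 37 C.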

[15] = qHTS RealTime-Glo MT Cell Viability Assay in HepG2 cells - 32 hour (AID 1224877); further: nearly all actives have a fitted effect of over 55% in size; further: potency means the concentration at half of the fitted maximal effect
Summary of the method: as §1

[16] = A CellTox Green Cytotoxicity Assay to monitor cytotoxicity in HepG2 cells - 24 hour (AID 1224878); further: nearly all actives have a fitted effect of over 45% in size
Summary of the method: as §6

[17] = A CellTox Green Cytotoxicity Assay to monitor cytotoxicity in HepG2 cells - 40 hour (AID 1224879); further: nearly all actives have a fitted effect of over 40% in size
Summary of the method: as §6

[18] = qHTS RealTime-Glo MT Cell Viability Assay in HEK293 cells - 0 hour (AID 1224880)
Summary of the method: as §5

[19] = qHTS assay to identify small molecule antagonists of the estrogen related receptor (ERR) signaling pathway from Tox21 library (AID 1224848); further: nearly all actives have a fitted effect of over 50% in size
Summary of the method: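 First, 2,000 ERR cells per well were plated and held 6 h at 37 C/5% CO2. Next, compounds in DMSO were pinned in and left 18 h at 37 C. Finally, ONE-Glo was added and luminescence read after 30 min at room temperature.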

[20] = qHTS assay to identify small molecule agonists of the estrogen related receptor (ERR) signaling pathway from Tox21 library (AID 1224849; calls by dose curve; further: nearly all actives have a fitted effect of over 15% in size)
Summary of the method: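 Reporter cells (ERR, NTP source) treated with Tox21 10K compounds 18 h, 37 C. Readout: ONE-Glo luminescence, 30 min RT.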
On the % scale 0 is the no-effect control and ±100 the full control effect.

C=C(C)C(=O)OCC1CCCO1 (centres undefined)
inactive: Potency [1] | Potency [2] | outcome [3] | outcome [4] | outcome [5] | Potency [6] | outcome [7] | Potency [8] | Potency [9] | Potency [10] | outcome [11] | max response [12] 7.57% | outcome [13] | outcome [14] | Potency [15] | outcome [16] | Potency [17] | Potency [18]

COCCOCC(OC)OC
inactive: Potency [1] | Potency [2] | outcome [3] | outcome [4] | Potency [19] | outcome [20] | Potency [6] | outcome [7] | Potency [8] | Potency [9] | Potency [10] | outcome [11] | max response [12] -1.01% | outcome [13] | outcome [14] | Potency [15] | outcome [16] | Potency [17] | Potency [18]

CCN1CCOCC1
inactive: Potency [1] | Potency [2] | outcome [3] | outcome [4] | outcome [5] | Potency [6] | outcome [7] | Potency [8] | Potency [9] | Potency [10] | outcome [11] | max response [12] -0.712% | outcome [13] | outcome [14] | Potency [15] | outcome [16] | Potency [18]

COc1ccc2cc1Oc1cc3c(cc1OC)CC[N+](C)(C)[C@H]3Cc1ccc(cc1)Oc1c(OC)c(OC)cc3c1[C@@H](C2)[N+](C)(C)CC3
inactive: Potency [1] | Potency [2] | outcome [3] | outcome [4] | Potency [19] | outcome [20] | Potency [6] | outcome [7] | Potency [9] | Potency [10] | outcome [11] | max response [12] -3.12% | outcome [13] | outcome [14] | outcome [16] | Potency [17] | Potency [18]
active: Potency [15] 21.3 µM

C=COC(=O)C(C)(CC)CCC(C)C (centres undefined)
inactive: Potency [1] | Potency [2] | outcome [3] | outcome [4] | outcome [5] | Potency [6] | outcome [7] | Potency [8] | Potency [9] | Potency [10] | outcome [11] | max response [12] 0.193% | outcome [13] | outcome [14] | Potency [15] | outcome [16] | Potency [17]

CC(C)C(=O)OC(=O)C(C)C
inactive: Potency [1] | Potency [2] | outcome [3] | outcome [4] | outcome [5] | Potency [6] | outcome [7] | Potency [8] | Potency [9] | Potency [10] | outcome [11] | max response [12] 3.07% | outcome [13] | outcome [14] | Potency [15] | outcome [16] | Potency [18]

CC(CO)(CO)[N+](=O)[O-]
inactive: Potency [1] | Potency [2] | outcome [3] | outcome [4] | outcome [5] | Potency [6] | outcome [7] | Potency [8] | Potency [9] | Potency [10] | outcome [11] | max response [12] 3.85% | outcome [13] | outcome [14] | Potency [15] | outcome [16] | Potency [17] | Potency [18]
